# Results from paper PMC11062922 (Nature Chemical Biology, 2023).
# Read-outs that look alike come from different tables or passages of the source.
# How the values were obtained:
# Design in all cases: species or system human, MV4-11 + K-562 + COLO205 + SK-N-BE2 + OVCAR-8
# CDK16 = conditions: read-out: apparent Kd, n = 1
# CDK17 = conditions: read-out: apparent Kd, n = 1
# MAPK9 = conditions: read-out: apparent Kd, n = 1
# PTK2 = conditions: read-out: apparent Kd, compound concentrations: 100 nM and 1000 nM (sheet 'Samples'), n = 1
# RIOK2 = conditions: read-out: apparent Kd, n = 1
# ADCK1 = conditions: read-out: apparent Kd, n = 1
# PRKD3 = conditions: read-out: apparent Kd, n = 1
# STK4 = conditions: read-out: apparent Kd, compound concentrations: 100 nM and 1000 nM (sheet 'Samples'), n = 1
# LATS1 = conditions: read-out: apparent Kd; compound concentrations: 100 nM and 1000 nM (sheet 'Samples'), CATDS: 1.48300039917603E-2; n = 1
# MARK3 = conditions: read-out: apparent Kd; compound concentrations: 100 nM and 1000 nM (sheet 'Samples'), CATDS: 1.6672626063874801E-2; n = 1
# MARK4 = conditions: read-out: apparent Kd; compound concentrations: 100 nM and 1000 nM (sheet 'Samples'), CATDS: 1.7623267984443299E-2; n = 1
# PKN1 = conditions: read-out: apparent Kd; compound concentrations: 100 nM and 1000 nM (sheet 'Samples'), CATDS: 1.2984656701456401E-2; n = 1
# PKN3 = conditions: read-out: apparent Kd; compound concentrations: 100 nM and 1000 nM (sheet 'Samples'), CATDS: 6.8634871166861197E-3; n = 1
# PLK4 = conditions: read-out: apparent Kd; compound concentrations: 100 nM and 1000 nM (sheet 'Samples'), CATDS: 9.3439650172966598E-3; n = 1
# PRKAG1 = conditions: read-out: apparent Kd; compound concentrations: 100 nM and 1000 nM (sheet 'Samples'), CATDS: 1.7529215817932601E-2; n = 1
# PRKCD = conditions: read-out: apparent Kd; compound concentrations: 100 nM and 1000 nM (sheet 'Samples'), CATDS: 1.08121865447726E-2; n = 1
# PTK2B = conditions: read-out: apparent Kd; compound concentrations: 100 nM and 1000 nM (sheet 'Samples'), CATDS: 2.4807788404782798E-2; n = 1
# RPS6KA6 = conditions: read-out: apparent Kd; compound concentrations: 100 nM and 1000 nM (sheet 'Samples'), CATDS: 8.3254992837084908E-3; n = 1
# SIK2 = conditions: read-out: apparent Kd; compound concentrations: 100 nM and 1000 nM (sheet 'Samples'), CATDS: 1.8714442667333402E-2; n = 1
# [1] = compound concentrations:100 nM and 1000 nM (sheet 'Samples')
compound,measurement,setting,value
COc1cc(Nc2nccc(-c3cnn4ncccc34)n2)cc(OC)c1 [GW801372X],potency estimated from few doses,"CDK16; compound concentrations: 100 nM and 1000 nM (sheet 'Samples'), CATDS: 1.6995450779384601E-2",2320 nM
same,potency estimated from few doses,"CDK17; compound concentrations: 100 nM and 1000 nM (sheet 'Samples'), CATDS: 1.7691642172044799E-2",1920 nM
same,potency estimated from few doses,"MAPK9; compound concentrations: 100 nM and 1000 nM (sheet 'Samples'), CATDS: 1.8501615721313099E-2",1580 nM
same,potency estimated from few doses,PTK2; CATDS: 2.4454982719063802E-2,604 nM
same,potency estimated from few doses,"RIOK2; compound concentrations: 100 nM and 1000 nM (sheet 'Samples'), CATDS: 1.79748800643771E-2",1790 nM
CN(C)CC(O)COc1ccc(Nc2nccc(-c3cnn4nc(N5CCOCC5)ccc34)n2)cc1 (centres unmarked) [GW767488X],potency estimated from few doses,ADCK1; [1],587 nM
same,potency estimated from few doses,CDK16; [1],262 nM
same,potency estimated from few doses,CDK17; [1],200 nM
same,potency estimated from few doses,MAPK9; [1],134 nM
same,potency estimated from few doses,PRKD3; [1],44.8 nM
same,potency estimated from few doses,RIOK2; [1],206 nM
COc1cc(Nc2nccc(N3CCC(NC(=O)c4cccc(NC(C)=O)c4)C3)n2)cc(OC)c1OC (centres unmarked) [GSK1379754A],potency estimated from few doses,"ADCK1; compound concentrations: 100 nM and 1000 nM (sheet 'Samples'), CATDS: 8.2961514797517094E-2",1820 nM
NC(=O)c1cc(-c2ccccc2)cc2c(C3CCNCC3)c[nH]c12 [GSK301362A],potency estimated from few doses,ADCK1; [1],1520 nM
Cc1cc(-c2ccnc(Nc3cccc(C#N)c3)n2)cc(C)c1O [GSK1440913A],potency estimated from few doses,"ADCK1; compound concentrations: 100 nM and 1000 nM (sheet 'Samples'), CATDS: 7.9755280277017199E-2",1350 nM
FC(F)(F)c1ccc(-c2ncn(CCCN3CCOCC3)c2-c2ccncc2)cc1 [SB-217780],potency estimated from few doses,STK4; CATDS: 0.215555066939567,1540 nM
O=C(O)C(F)(F)F.O=C(O)C(F)(F)F.O=c1[nH]ccc2nc(N[C@@H]3CCCNC3)nc(Nc3ccc(S(=O)(=O)N4CCOCC4)cc3)c12.O=c1[nH]ccc2nc(N[C@@H]3CCCNC3)nc(Nc3ccc(S(=O)(=O)N4CCOCC4)cc3)c12 [GSK2177277A],potency estimated from few doses,"CDK16; compound concentrations: 100 nM and 1000 nM (sheet 'Samples'), CATDS: 2.61766261640392E-2",32 nM
same,potency estimated from few doses,"CDK17; compound concentrations: 100 nM and 1000 nM (sheet 'Samples'), CATDS: 6.5557639532583699E-3",1380 nM
same,potency estimated from few doses,LATS1,99 nM
same,potency estimated from few doses,MARK3,76.4 nM
same,potency estimated from few doses,MARK4,68 nM
same,potency estimated from few doses,PKN1,136 nM
same,potency estimated from few doses,PKN3,1090 nM
same,potency estimated from few doses,PLK4,337 nM
same,potency estimated from few doses,PRKAG1,68.8 nM
same,potency estimated from few doses,PRKCD,219 nM
same,potency estimated from few doses,"PRKD3; compound concentrations: 100 nM and 1000 nM (sheet 'Samples'), CATDS: 1.7898299297347601E-2",65.9 nM
same,potency estimated from few doses,PTK2B,35.2 nM
same,potency estimated from few doses,PTK2; CATDS: 7.5985318000446602E-3,700 nM
same,potency estimated from few doses,"RIOK2; compound concentrations: 100 nM and 1000 nM (sheet 'Samples'), CATDS: 6.0080792942577401E-3",2350 nM
same,potency estimated from few doses,RPS6KA6,496 nM
same,potency estimated from few doses,SIK2,60.1 nM
same,potency estimated from few doses,STK4; CATDS: 4.9368785940317003E-2,11.7 nM
